Most compounds without a hit are left out; they make up all but 11% or so of the library.
FBPA coupling cs – counter-screen for Giardia aldolase inhibitors: coupling enzyme system | coupling enzyme system counterscreen, AmpLite Red fluorescence | activity change, negative = inhibition, % at 58.2 µM, hits read low | 0.67% of 290,000 active | AID 2472; in the data active means activity change below about -30%
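Compounds tested against the coupling enzymes alone at 57.5 uM final; readout was AmpLite Red fluorescence (525/598 nm) after 20 min at RT.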
Sfp PPTase inh – Sfp phosphopantetheinyl transferase inhibition; Q9F4F7; Biochemical Sfp PPTase activity, qHTS; Potency, µM, for the others: largest response in the series, negative = inhibition, hits mostly inhibitors; 3.5% of 310,000 active; AID 1490;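 further: the enzyme is Sfp with the accession as filed and its product quenches rhodamine fluorescence; potency means the concentration at half of the fitted maximal effect; 0% = enzyme reaction without inhibitor and -100% = no enzyme wells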
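Compounds were incubated with enzyme (final 15 nM) for 15 min at room temperature before substrate addition started the reaction. Fluorescence at 525 nm excitation, 598 nm emission was recorded immediately and after 30 minutes.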
Tau fluor counter – counter-screen for tau fibril formation inhibitors; tau K18 P301L Alexa594 fluorescence, heparin fibrillization; 0.93% of 280,000 active; Potency, µM (series often up to 57.7 µM), inactives show at the top dose activity change, negative = decrease; further: potency means the concentration at half of the fitted maximal effect; nearly all actives have a fitted effect of over 55% in size
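Human K18 P301L tau (15 uM unlabeled plus 0.24 uM Alexa 594-labeled, final) in 100 mM sodium acetate pH 7 was mixed with compound and 20 uM heparin and incubated 6 hr at 37 C.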
Tau fibril ThT – tau fibrillization inhibition (ThT binding); P10636; recombinant tau K18 P301L (four-repeat tau fragment), heparin-induced fibrillization, ThT fluorescence; Potency, µM (highest dose often 57.4 µM), for the others: at the top dose activity, negative = inhibition, hits mostly inhibitors; 2.1% of 270,000 active; AID 1460; further: potency means the concentration at half of the fitted maximal effect; nearly all actives have a fitted effect of over 55% in size
Target sequence (P10636 561-689 P618L limits assumed): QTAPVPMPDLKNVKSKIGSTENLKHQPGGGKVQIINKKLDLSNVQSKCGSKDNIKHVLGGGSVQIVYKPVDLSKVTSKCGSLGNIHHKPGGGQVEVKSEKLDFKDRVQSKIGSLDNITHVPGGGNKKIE
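Heparin-induced (20 uM) aggregation of recombinant human K18 P301L tau, 15 uM unlabeled with 0.24 uM labeled, pH 7 acetate buffer, 6 hr at 37 C with compound. Fibrils quantified by 30 uM ThT fluorescence after 1 hr ambient incubation.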
G9a inh – G9a (human) methyltransferase inhibition | Q96KQ7 | AID 504332 | Potency, µM (series often up to 102 µM), inactives show at the top dose activity, negative = inhibition, hits mostly inhibitors | G9a H3K9 monomethylation, AlphaScreen, 2 h | 8.8% of 350,000 active; further: potency means the concentration at half of the fitted maximal effect; nearly all actives have a fitted effect of over 75% in size
Target sequence (Q96KQ7 913-1193 limits assumed): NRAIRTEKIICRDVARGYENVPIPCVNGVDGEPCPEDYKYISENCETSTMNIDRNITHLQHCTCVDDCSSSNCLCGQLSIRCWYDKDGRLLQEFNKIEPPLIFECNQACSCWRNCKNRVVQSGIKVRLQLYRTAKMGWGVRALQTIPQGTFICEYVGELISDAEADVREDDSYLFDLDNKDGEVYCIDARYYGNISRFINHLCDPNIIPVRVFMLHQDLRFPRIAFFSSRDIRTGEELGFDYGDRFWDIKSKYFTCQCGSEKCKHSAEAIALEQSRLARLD
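Methyltransferase reactions run at room temperature for 2 h (20 nM enzyme, 500 nM biotin-H3K9 peptide, 20 uM SAM) after a 15 min compound preincubation; product detected by AlphaScreen beads and anti-H3K9me1 antibody.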
Tau FP inhib – tau fibrillization inhibition (FP); P10636; 0.39% of 280,000 active; Potency, µM (series often up to 57.7 µM), inactives show at the highest dose activity, negative = inhibition, actives largely listed as inhibitors; AID 1468; K18 P301L tau heparin fibrillization, Alexa594 FP, 6 h; further: potency means the concentration at half of the fitted maximal effect; nearly all actives have a fitted effect of over 55% in size
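Human K18 P301L fragment (15 uM unlabeled plus 0.24 uM Alexa 594-labeled) in 100 mM sodium acetate pH 7 with compound, aggregation induced by 20 uM heparin for 6 hr at 37 C. ThT (30 uM) added for 1 hr, then Alexa 594 FP read.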
An asterisk follows results filed as active; ? = inconclusive; . = no result shown; [ ] = remark or other dose. Unless noted, the call rests on the fitted dose curve; in most records, active means well fitted curve in the direction sought with a large enough effect; inconclusive means small, poorly fitted or top-dose-only effect, or another doubt; inactive means no such curve, though single readings can be large; an effect the other way counts as inactive or inconclusive. Unless noted, on the % scale 0 is the no-effect control and ±100 the full control effect.

SMILES	FBPA coupling cs	Sfp PPTase inh	Tau fluor counter	Tau fibril ThT	G9a inh	Tau FP inhib
CCOC(=O)C1C(=O)NC(SCC(=O)OC)=C(C#N)C1c1ccccc1OCC (centres undefined)	2	-8%	-10%	-7%	0%[59 µM]	1%
O=C1CCCc2[nH]c(-c3ccccc3)nc21	4	-2%	6%	8%	.	9%
CCC(C(=O)OCC(=O)N(CC)c1c(N)n(Cc2ccccc2)c(=O)[nH]c1=O)c1ccccc1 (centres undefined)	.	.	.	.	14%[12.7 µM]	.
C/C(=N\N=C\c1ccc(N(C)C)cc1)c1cccc([N+](=O)[O-])c1	0	?	-29%	1.3µM*	3%[59 µM]	9%
N#Cc1cccc(-c2cncnc2NCc2cccs2)c1	4	24%	.	.	9%[0.501 µM]	.
Cc1ccc(C2(c3ccccc3)NC(=O)N(CC(=O)NC3CCCCC3)C2=O)cc1C (centres undefined)	.	.	.	.	14µM*	.
COc1ccc(NC(=O)Nc2cccc([N+](=O)[O-])c2)cc1Cl	-7	-3%	14µM*[quencher]	16µM*	-50%[59 µM]	?
Cc1cccc(NC(=O)c2sc(-n3nc(C)c(CCC(C)C)c3C)nc2C)c1C	.	.	13%	?	-2%[59 µM]	13%
COc1cccc(/C=C2/SC(=O)N(C)C2=O)c1OCc1ccc(C(=O)O)cc1	21	-2%	-1%	5%	-16%	-5%
CC(=O)OCC(NC(=O)C(COCc1ccccc1)NC(=O)OC(C)(C)C)C1OC(n2cc(C)c(=O)[nH]c2=O)C(OC(C)=O)C1OC(C)=O (centres undefined)	4	21%	.	.	.	.
COc1ccc(-c2nc(C#N)c(N3CCc4ccccc4C3)o2)cc1OC	.	4%	?	?	28µM*	17%
c1ccc(CNC23CC4CC(CC(C4)C2)C3)nc1	0	?	-4%	-4%	14µM*	-8%
O=C(c1cc2ncccn2n1)N1CCc2c([nH]c3ccccc23)C1c1ccccc1F (centres undefined)	-3	15%	-9%	-11%	-5%	-3%[2.34 µM]
O=C(Nc1ccc(Cl)c(Cl)c1)Nc1ccc(N2CCCC2)c(S(=O)(=O)Nc2ccccc2Cl)c1	0	21%	4µM*[quencher]	?	3%[59 µM]	-9%
CCOc1ccccc1NC(=O)C1=C(C)Nc2ncnn2C1c1sccc1C (centres undefined)	.	.	-22%	-14%	-2%[59 µM]	-3%
CSc1ccc(C2c3[nH]c4ccccc4c3CCN2C(=O)c2ccnn2C)cc1 (centres undefined)	-1	-8%	-14%	-7%	40µM*	5%
NS(=O)(=O)c1ccc(CNc2ncnc3sccc23)cc1	-3	22%	.	.	?	.
Oc1ccc(CN2CCCc3ccccc32)c2cccnc12	-3	-4%	-20%	?	1.6µM*	12%
Cc1c(O)ccc2cc(S(=O)(=O)c3ccccc3)c(=O)oc12	10	-18%	.	.	29%	.
COc1cccc(NC(=S)/C(=C(\[O-])c2ccc(C)c([N+](=O)[O-])c2)[n+]2ccccc2)c1	-13	56µM*	?	?	?	6%
Nn1cnc2c([nH]c3ccccc32)c1=O	8	-6%	-2%	5%	75%[59 µM]	5%
COc1cccc(CNC(=O)c2ccc(CS(=O)Cc3ccc(C)cc3)o2)c1 (centres undefined)	2	1%	.	.	14%	.
Cc1ccccc1NS(=O)(=O)c1ccc(C)c(C(N)=O)c1	2	19%	-1%	-6%	0%	0%
CC(=O)C(Sc1ccc2nnc(-c3ccncc3)n2n1)C(C)=O	-1	?	3%	-4%	25µM*	4%
CCc1cccc(C)c1NC(=O)CN1C(=O)c2ccccc2Sc2ncccc21	.	.	1%	-7%	-5%[59 µM]	10%
SMILES	FBPA coupling cs	Sfp PPTase inh	Tau fluor counter	Tau fibril ThT	G9a inh	Tau FP inhib
Nc1c(C(=O)Nc2ccccc2)sc2ncc([N+](=O)[O-])cc12	1	19%	-12%	?	4%	5%
CCOc1ccc2[nH]cc(S(=O)(=O)c3ccc(Cl)cc3)c(=O)c2c1	-1	-1%	?	-8%	71µM*	?
COc1ccc(Cl)cc1NC(=S)Nc1ccccc1C	0	-8%	-7%	-1%	.	-15%
Cc1nn(-c2ccccc2)c(C)c1/C=N/n1c(-c2ccc(Cl)cc2)n[nH]c1=S	-1	-20%	-4%	4%	5µM*	9%
C=CCOc1ccc(CNn2cn[nH]c2=S)cc1OCC	-1	?	-2%	-2%	32%[0.501 µM]	0%
O=C(NC(=S)NCc1ccco1)c1cccc(Cl)c1	.	-3%	.	.	71µM*	.
CCOc1ccc2oc(C(=O)NNC(=O)c3csc(N4CCOCC4)n3)c(C)c2c1	.	12%	.	.	.	.
CC(=O)Nc1ccc(S(=O)(=O)NCC2CCC(C(=O)NCCc3ccc(C)cc3)CC2)cc1 (centres undefined)	.	.	1%	-8%	0%[59 µM]	-8%
C/C(CC(=O)N1CCN(C=O)CC1)=N\NC(=O)c1ccc([N+](=O)[O-])cc1	2	?	12%[2.34 µM]	-9%	10µM*	-13%
COc1ccc(NC(=O)CSc2nnc(Cc3cccn3C)n2-c2ccc(F)cc2)cc1	1	7%	-19%	-15%	71µM*	1%
O=C(Nc1ccc(O)c(C(=O)O)c1)Oc1ccccc1	0	?	-18%	?	50µM*	2%
CCOc1cc2c(C#N)c(N3CCCCC3)nc(N)c2c(N)n1	-48*	?	?	?	1%[12.7 µM]	14%
CCOC(=O)c1cnc2ccc(OC)cc2c1NCc1ccccc1	-4	-8%	-9%	?	191%	5%
Cc1cc(O)ccc1Nc1nc(-c2cccs2)cs1	-1	-18%	25µM*[quencher]	14µM*	45µM*	4%
Fc1c(F)c(C(F)(F)F)c(F)c(F)c1N/N=C\c1cccs1	-1	15%	7.9µM*[quencher]	-20%	7%[12.7 µM]	5%
CCOC(=O)CN1C(=O)S/C(=C/c2ccc(O)c([N+](=O)[O-])c2)C1=O	17	-24%	-16%	?	-8%[59 µM]	?
COc1ccc(-c2cc(OC(=O)c3ccc(Cl)cc3)c3c(C)oc(C)c3c(=O)c2)cc1	.	.	-12%	?	?	2%
CC1(C)CC(=O)c2sc(NC(=O)c3ccccc3)nc2C1	5	-6%	2%	9%	.	2%
C=CCSC1=C(C#N)C(c2ccccc2)CC(=O)N1 (centres undefined)	-4	-29%	1%	-6%	50µM*	-2%
CCOc1cc(Br)c(Br)c(C=Nc2ccc(NC(C)=O)cc2)c1O	3	4%	-12%	6.3µM*	-3%[59 µM]	-3%
Cc1cccc(-n2c(-c3csc(C)c3C)n[nH]c2=S)c1	2	2%	-4%	-12%	1.1µM*	-4%
CCCCn1c(N)c(N(CCC(C)C)C(=O)c2ccc([N+](=O)[O-])s2)c(=O)[nH]c1=O	.	.	.	.	79µM*	.

Screening data from PubChem.
